# Assay outcomes: PubChem BioAssay, National Center for Advancing Translational Sciences (NCATS)
# In the library only some 4.6% were active in any assay of this set; here they are far more common.
# TRHR agonist: qHTS for Small Molecule Agonists and Allosteric Enhancers of Human TRH Receptor: Primary Screen for Agonists; 360,000 compounds, 0.18% hits; activation, % at 2 µM; AID 493084, 2011; TRHR cells, calcium flux fluo-8, FDSS agonist mode; also: 0% is about no effect
# Target sequence (P34981 whole entry, looked up): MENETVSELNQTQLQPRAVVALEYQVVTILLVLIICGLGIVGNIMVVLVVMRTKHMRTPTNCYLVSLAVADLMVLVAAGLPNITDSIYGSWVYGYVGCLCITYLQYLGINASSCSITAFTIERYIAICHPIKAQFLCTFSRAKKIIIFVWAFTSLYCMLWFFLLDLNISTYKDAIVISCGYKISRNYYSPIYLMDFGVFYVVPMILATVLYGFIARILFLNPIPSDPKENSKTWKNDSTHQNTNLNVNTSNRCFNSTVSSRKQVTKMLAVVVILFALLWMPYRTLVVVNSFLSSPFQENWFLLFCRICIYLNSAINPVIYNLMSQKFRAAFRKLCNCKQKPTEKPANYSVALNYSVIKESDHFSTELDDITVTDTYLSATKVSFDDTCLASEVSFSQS
#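 TRHR-expressing cells, plated overnight in medium with 10% serum, were loaded with fluo-8 calcium dye at room temperature. After a 10 s baseline, library compound was pin-added and calcium release was recorded kinetically (ex 480/em 530) as agonist response.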
# D1 antagonist: Antagonist of Human D 1 Dopamine Receptor: qHTS; HEK293 TREx D1 cells, calcium flux, dopamine EC80; hits give low values; activity change, negative = inhibition, % at 10 µM; 360,000 compounds, 3.2% hits; AID 504652, 2011; in the data active = activity change below about -30%; also: % is scaled to controls: 0 for no effect and ±100 for the full control effect
#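 Cells carrying a force-coupled, tetracycline-inducible human D1 receptor report calcium flux. Each well gets a 10 s baseline, compound with 180 s monitoring, then an EC80 dopamine stimulus with a second 180 s kinetic read.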
# D1 PAM: Potentiators of Human D1 Dopamine Receptor: qHTS | 360,000 compounds, 0.036% hits | HEK293 TREx D1 cells, calcium flux, dopamine EC20 potentiation | potentiation, % at 10 µM | D(1A) dopamine receptor (Homo sapiens), P21728; in the data active = potentiation above about 30%; also: 0% is about no effect
# TRHR enhancer: qHTS for Small Molecule Agonists and Allosteric Enhancers of Human TRH Receptor: Primary Screen for Enhancers; 360,000 compounds, 0.66% hits; enhancement, % at 2 µM; TRHR cells, fluo-8 calcium fluorescence, EC20 TRH enhancement; in the data active = enhancement above about 30%; also: 0% is about no effect
#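 Enhancer read-out: after compound pinning and an initial kinetic agonist-mode read, an EC20 of TRH (10 nM final) was injected and fluo-8 calcium signal (Ex 480/Em 530) followed at 1 s/cycle for 100 cycles in TRHR-expressing cells.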
# D1 ag: Allosteric Agonists of the Human D1 Dopamine Receptor: qHTS; D(1A) dopamine receptor (Homo sapiens), P21728; HEK293 T-REx D1 cells, calcium flux, agonist mode; activation, % at 2 µM; 360,000 compounds, 1% hits; AID 504660, 2011; also: 0% is about no effect
#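 Inducible HEK293 T-REx D1 cells, force-coupled to calcium signalling, were plated at 4000 cells/well with tetracycline and held overnight at 30 C. After no-wash calcium dye loading, compound-evoked calcium rise over 180 s flagged agonists.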
# Numbers without * were called inactive; . = no result shown. Rule as the data show it, unless noted: active = activation above about 30%; inactive = the rest.
SMILES,TRHR agonist,D1 antagonist,D1 PAM,TRHR enhancer,D1 ag
CSC1=NC2C(N1)N(C)C(=O)N2C (stereo not given),0,14,4,39*,4
CCOC(=O)c1ccc(Nc2sc(C(=O)c3cccc([N+](=O)[O-])c3)c(N)c2C#N)cc1,0,-32*,1,2,10
Cc1ccccc1OCC(=O)Nc1ccc(N2CCN(C)CC2)c(Cl)c1,2,-71*,.,3,35*
Cc1ccc(Cn2c(SCc3ccc(C(=O)NCCc4ccccc4)cc3)nc3ccncc32)cc1,2,-10,-3,-1,17
COc1ccc(CCNC(=O)c2ccc3c(c2)N(Cc2cc(C)ccc2C)C(=O)c2ccccc2S3=O)cc1OC (stereo not given),0,-6,-3,31*,10
CCOC(=O)N1CCN(Cc2nc3cc(NC(=O)c4ccc(OC)cc4)ccc3n2C(C)C)CC1,0,-39*,-3,-21,1
O=C(NCCc1ccccc1)c1nc(-c2cccs2)no1,-1,-36*,-2,-4,1
CCc1nn2c(=O)cc(COC(=O)c3ccccc3NC(=O)COc3ccccc3C)nc2s1,0,-11,2,3,1
CC1(C)C(C=C(Cl)Cl)C1C(=O)Nc1ccc([N+](=O)[O-])cc1 (stereo not given),1,-31*,-7,-6,6
Cc1cc(Cl)ccc1Oc1ncc(-c2ccc(Cl)cc2)cn1,0,-66*,7,-3,7
Cc1ccc(Cl)cc1NC(=O)N1CCc2cc(S(=O)(=O)N3CCC(C)CC3)ccc21,0,4,-2,4,0
Clc1ccc2[nH]c3c(c2c1)CNCC3,1,-48*,-25,38*,8
CCOC(=O)c1cc(-c2ccccc2)n(CCC(=O)Nc2ccc(C(F)(F)F)cc2)c1C,11,2,-6,-4,85*
Cn1cc(C(c2ccccc2)c2ccc(Cl)s2)c2ccccc21 (stereo not given),1,2,-1,3,2
COc1cc(CNCc2ccc(SC)cc2)cc(OC)c1,0,-2,-1,2,33*
CC(C)(C)n1cnc2cc(NCc3ccccc3Cl)ccc21,-1,2,1,7,4
CCOc1ccccc1NC(=O)c1cccc2ccccc12,0,-5,-2,-12,4
CCCn1cc(CN2CCN(Cc3ccc(C)o3)C(CCO)C2)c(C)n1 (stereo not given),0,-36*,1,17,1
COc1ccc(CCNC(=O)c2ccc3c(c2)N(Cc2ccccc2F)C(=O)c2ccccc2S3=O)cc1OC (stereo not given),0,8,2,10,1
Cc1ccc(C(=O)CSc2ncnc3ccccc23)o1,0,6,2,1,5
Cc1cccc(NC(=O)C2CCN(S(=O)(=O)c3ccc(F)cc3)CC2)c1C,-1,-5,-1,-10,3
Cc1noc(C)c1S(=O)(=O)Nc1cccc(CO)c1,0,-31*,-5,0,3
Cc1ccc(S(=O)(=O)N2CCN(S(=O)(=O)N3CCC(C)CC3)CC2)c(C)c1,0,5,0,-3,3
O=C(NC1CCCCC1)c1ccc(CS(=O)Cc2ccccc2Cl)o1 (stereo not given),0,-64*,-2,-3,-1
N#Cc1cccc(NC(=O)C2CCN(c3ncccn3)CC2)c1,-2,-10,-2,0,4
SMILES,TRHR agonist,D1 antagonist,D1 PAM,TRHR enhancer,D1 ag
COc1cc(Cn2c(-c3ccc(O)c(OC)c3)nc3ccccc32)ccc1O,0,-15,-3,0,1
CCOC(=O)c1c(C)oc2nc(C)nc(N3CCN(c4cc(Cl)ccc4C)CC3)c12,1,-10,-4,21,0
Cc1nc2nc(NCc3ccccc3Cl)[nH]n2c(=O)c1Cc1ccccc1,0,7,0,-6,1
Cc1ccc(NC(=O)Cn2c(=O)n(CCc3ccccc3)c(=O)c3sc4ccccc4c32)cc1C,-2,-26,-2,8,2
Cc1cc2c(s1)c1cnn(Cc3ccc(F)cc3)c(=O)c1n2C,0,3,-4,2,0
Cc1c(NC(=O)C(C)OC(=O)COc2ccccc2)c(=O)n(-c2ccccc2)n1C (stereo not given),0,0,0,-1,2
CCc1ccc(NC(=O)CSC2=C(C#N)C(c3ccco3)C3=C(CCCC3=O)N2)cc1 (stereo not given),1,-61*,-11,1,0
CCC(=O)NC(/C=C/c1ccccc1)c1cc([N+](=O)[O-])c2cccnc2c1O (stereo not given),0,-2,-6,32*,2
COc1ccc(NC(=O)CSc2nnnn2-c2ccc(OC)cc2)cc1,0,-80*,4,6,-3
CCSC1=NCCN1S(=O)(=O)c1ccc(NC(C)=O)cc1,1,-8,-3,-4,-2
N#Cc1cnn2ccc(-c3ccc4c(c3)CCC4)nc12,-1,-31*,-8,-8,0
CCOC(=O)c1sc(NC(=O)Nc2ccccc2)cc1C,0,-42*,-5,11,21
Cc1c(N=C/C=C2\N(C)c3ccccc3C2(C)C)c(=O)n(-c2ccccc2)n1C,1,5,-2,-2,6
Cc1ccc(CN2CCC(CNC(=O)c3cc4ccc5cccnc5c4[nH]3)CC2)cc1,3,8,-4,-5,40*
Cn1c(=O)n(C)c2cc(CNCc3ccccc3Cl)ccc21,0,-7,1,1,4
Cc1ccc2nc(N(CCCN(C)C)C(=O)CCc3ccccc3)sc2c1,1,-2,0,4,16
CN(C)c1ccc(CNC(=O)c2ccc(NC(=O)N3CCCCc4ccccc43)cc2)cc1,-1,-29,-1,5,2
Cc1c(NC(=S)N/N=C/c2ccc(N(C)C)cc2)c(=O)n(-c2ccccc2)n1C,0,5,6,-1,-1
CCN(CC)c1ccc(/C=C2/SC(=O)N(C(C)C)C2=O)o1,17,19,-2,-4,59*
Nc1c2c(nc3ccccc13)N(C1CCCCC1)CC2,0,-37*,-9,-3,-2
O=C(Nc1cccc([N+](=O)[O-])c1)Nc1cccc([N+](=O)[O-])c1,0,-45*,-9,-14,37*
CCn1c(=O)c2sccc2n2c(CCC(=O)N3CCN(c4ccccc4OC)CC3)nnc12,-2,20,2,6,-1
CCCC[C@]12Cc3ccccc3C(O1)c1c(c3ccccc3oc1=O)O2,-1,0,-1,10,1
O=C(Cc1ccc(Cl)cc1)Nc1ccc(N2CCCC2)cc1,-1,3,-7,4,1
COc1ccc(NC2=NCC(Cc3ccc(Br)cc3)S2)cc1 (stereo not given),0,3,-5,5,32*
